This is part of a sample that, as a whole, favours compounds with a hit. Of some 83,000 tested, about 20% had one in any assay.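 The endpoint reported here, percent growth, reads 100 for growth as untreated, 0 for no net growth and -100 for all cells dead.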 Unmarked numbers belong to inactive results. Activity calls are given as the source filed them. Rule for the calls: active = growth percent below 10; inactive = the rest.
Tests used:
Assay in all cases: NCI-60 one-dose screen, 48 h (100 = growth as untreated, 0 = no growth, -100 = all killed)
Settings in all cases: 10 µM unless noted
SK-MEL-2 melanoma = tested on: SK-MEL-2 melanoma
EKVX NSCLC = tested on: EKVX NSCLC
SN12C renal = tested on: SN12C renal
UO-31 renal = tested on: UO-31 renal
TK-10 renal = tested on: TK-10 renal
ACHN renal = tested on: ACHN renal
A498 renal = tested on: A498 renal
CCRF-CEM leukemia = tested on: CCRF-CEM leukemia
MOLT-4 leukemia = tested on: MOLT-4 leukemia
SR leukemia = tested on: SR leukemia
RPMI-8226 leukemia = tested on: RPMI-8226 leukemia
OVCAR-8 ovarian = tested on: OVCAR-8 ovarian
OVCAR-5 ovarian = tested on: OVCAR-5 ovarian
OVCAR-4 ovarian = tested on: OVCAR-4 ovarian
SK-OV-3 ovarian = tested on: SK-OV-3 ovarian
OVCAR-3 ovarian = tested on: OVCAR-3 ovarian
HS 578T breast = tested on: HS 578T breast
NCI/ADR-RES ovarian = tested on: NCI/ADR-RES ovarian
IGROV1 ovarian = tested on: IGROV1 ovarian

SMILES	growth (SK-MEL-2 melanoma)	growth (EKVX NSCLC)	growth (SN12C renal)	growth (UO-31 renal)	growth (TK-10 renal)	growth (ACHN renal)	growth (A498 renal)	growth (CCRF-CEM leukemia)	growth (MOLT-4 leukemia)	growth (SR leukemia)	growth (RPMI-8226 leukemia)	growth (OVCAR-8 ovarian)	growth (OVCAR-5 ovarian)	growth (OVCAR-4 ovarian)	growth (SK-OV-3 ovarian)	growth (OVCAR-3 ovarian)	growth (HS 578T breast)	growth (NCI/ADR-RES ovarian)	growth (IGROV1 ovarian)
c1cncc(-c2nc3ccccc3[nH]2)c1	106%	120%	89.8%	82.3%	148%	91%	84.4%	110%	97.4%	90.6%	75.3%	98.4%	86.5%	104%	95.3%	98.6%	78.4%	96.1%	
CCC1S/C(=N\N=C(/C)c2cc3ccccc3o2)N(c2ccccc2)C1=O (stereo not drawn)	99.6%	135%	120%	75.9%	108%	100%	136%	-72.8% (active)	-80.8% (active)	15%	65.4%	105%	106%	95.1%	116%		98.7%	89%	-12.9% (active)
O=C(O)c1ccc2nc(-c3ccc(OCCCCCOc4ccc(-c5nc6ccc(C(=O)O)cc6[nH]5)cc4)cc3)[nH]c2c1	101%	113%	62.2%	90.5%	-2.6% (active)	98.4%	53.6%	76.1%	87.7%	120%	123%	49%	9.11% (active)	82.6%	48.8%		82.7%	33.1%	109%
Cc1cn([C@]2(CF)O[C@H](CO)C2C)c(=O)[nH]c1=O (stereo partly drawn)	98.3%	106%	125%	109%	109%	112%	115%	114%	94%	181%	150%	110%	94.5%	113%	122%		110%	113%	-29.1% (active)
S=c1n(CNc2ccc(Cl)nn2)nc(-c2cc(Cl)cc(Cl)c2Cl)n1/N=C/c1ccc(Cl)cc1	84.1%	91.3%	103%	80.8%	113%	107%	121%	-32.8% (active)	60.5%	32.5%	61.2%	114%	100%	87.5%	107%		108%	87.4%	76.2%
Cc1cn(C2CC(N=[N+]=[N-])C(COP(=O)(O)OP(=O)(O)OP(=O)(O)O)O2)c(=O)[nH]c1=O (stereo not drawn)	107%	116%	124%	98.5%	113%	124%	131%	-98% (active)	16.8%	24.3%	60.7%	120%	93%	108%	104%		133%	111%	75.5%
CCC1S/C(=N\N=C(/C)c2cccs2)N(c2ccccc2)C1=O (stereo not drawn)	141%	105%	135%	110%	114%	113%	108%	-39.5% (active)	63.9%	32.6%	110%	97.3%	111%	99.7%	121%		123%	99%	-27.2% (active)
Nn1c(SCC(=O)Nc2cc(Cl)c(Cl)cc2Cl)nnc1-c1cc(F)c(Cl)cc1Cl	87.3%	66.5%	151%	65.2%	123%	210%	115%	125%	84.8%	99.5%	132%	97.5%	108%	120%	105%		103%	99.7%	55.2%
COC(=O)c1oc2c(C(=O)/C=C/c3ccc(OC)cc3)c(OCCN3CCOCC3)ccc2c1C	-30.6% (active)	9.46% (active)	17.5%	-66.4% (active)	25.4%	-34.5% (active)	-47.7% (active)	-38.4% (active)	-20.5% (active)	-28% (active)	-50.7% (active)	-37.6% (active)	29.8%	16%	17.9%		-15.1% (active)	9.24% (active)	-4.01% (active)
CN1CCN(C(=O)/C=C/c2ccc([N+](=O)[O-])o2)CC1	59.5%	132%	91%	79.3%	159%	63.7%	76%	56.4%	59.9%	53.6%	82.3%	77.4%	127%	76.3%	100%	92%	69.2%	99.7%	
Nc1nc(Cl)cc(NCc2ccc(CNc3cc(Cl)nc(N)n3)cc2)n1	74.1%	70.4%	106%	84.3%	124%	92.7%	73.7%	107%	70.7%	139%	103%	89.6%	82.5%	59.7%	92.5%		100%	103%	-31% (active)
CCOc1ccccc1C(=O)N1CCN(c2cc(Cl)cc(Cl)c2)CC1	18.5%	34.1%	25.7%	24.9%	55.5%	21.9%	6.38% (active)	7.43% (active)	7.37% (active)	6.79% (active)	1.53% (active)	11.2%	46.6%	31.7%	25.8%	-22.7% (active)	41.3%	14.5%	
O=C(NC(=S)Nc1ccc(Cl)cc1)c1ccccc1	108%	78.7%	98.4%	83.1%	117%	101%	103%	102%	72.8%	67.9%	95.3%	102%	84.8%	85.6%	115%	125%	127%	104%	
COc1ccc(C2=NN(C(=O)COc3ccc(Cl)cc3)C(O)(c3cc(F)c(Cl)cc3Cl)C2)cc1OC (stereo not drawn)	68.3%	61.6%	19.8%	-86.6% (active)	16%	5.24% (active)	141%	-62.1% (active)	-32% (active)	-35.1% (active)	-74.8% (active)	5.4% (active)	82.8%	21.8%	93.6%		22%	19.9%	-50.6% (active)
O=C(COc1ccc(Cl)cc1Cl)N1N=C(c2ccc(Cl)cc2Cl)CC1(O)c1cc(F)c(Cl)cc1Cl (stereo not drawn)	95.3%	87.7%	155%	76.3%	139%	234%	142%	125%	-47.9% (active)	23.2%	144%	93.2%	105%	116%	110%		122%	106%	69.7%
COc1ccccc1N1CCN(CC(O)COc2c(Br)c(Br)c(Br)c3c2OC(C)(C)C3)CC1 (stereo not drawn)	60.5%	117%	65.8%	13.2%	40.5%	56.1%	55.9%	-54.6% (active)	-36.7% (active)	-50.4% (active)	1.1% (active)	62.2%	61.2%	30.4%	84.2%		67.3%	45.7%	-19.7% (active)
CCNc1cc(S(=O)(=O)O)ccc1C	100%	101%	99.8%	101%	101%	113%	102%	89.7%	92.3%	113%	98%	97.3%	106%	110%	92.4%	116%	104%	102%	
COc1cc(NC(C)CCCN2C(=O)c3ccccc3C2=O)c2nccc(C)c2c1OC (stereo not drawn)	87.6%	98.4%	126%	80.9%	122%	110%	92.9%	-14.2% (active)	-44.2% (active)	33%	64.3%	91.6%	110%	70.5%	107%		98.7%	74%	44.1%
COc1cc(-c2nc3ccccc3s2)ccc1OCc1nc2n(n1)S(=O)(=O)c1ccccc1N2c1ccccc1	98.5%	95.4%	108%	82.4%	121%	107%	100%		80.5%	23.7%	88.9%	103%	104%	102%	110%		97%	107%	56.1%
C[C@H]1C=C(C[C@@H](O)CCCCCCCCCC[C@@H](O)[C@H]2CCC(=O)O2)C(=O)O1	80.2%	91%	117%	82%	100%	96.8%	163%		112%	114%	79.9%	96.7%	91.7%	97.6%	110%		128%	99.6%	-23.5% (active)
O=C1CN(CCN2CC(=O)NC(=O)C2)CC(=O)N1	113%	84.4%	104%	71.8%	107%	103%	103%	107%	28.5%		88.1%	103%	93.2%	96.1%	102%	113%	102%	99.9%	
c1coc(CSc2ncnc3nc[nH]c23)c1	105%	103%	102%	86.5%	125%	106%	90.8%				107%	90.3%	103%	99%	95.7%	107%	106%	106%	97.1%
O=C(O)c1cn(C2CC2)c2cc(N3CCN(C(=O)CSc4nc(NS(=O)(=O)c5ccccc5)cc(=O)[nH]4)CC3)c(F)cc2c1=O	79.7%	105%	98.6%	82%	118%	102%	113%	81%			82.1%	98.5%	112%	104%	117%	83.9%	89.1%	101%	98.3%
